# Test results as given in PubChem BioAssay AID1345085 (National Center for Advancing Translational Sciences (NCATS), 2018).
# Results filed as inconclusive are left out. A number with no mark means an inactive call. The source made the active and inactive calls. Calls come from the whole dose curve; as a rule, active = well fitted cell-killing curve with a large enough effect; inconclusive = small, poorly fitted or top-dose-only effect, or effect the other way; inactive = no such curve, though single readings can be large or run the other way.
# System: Es-2
# Experiment: Confirmatory qHTS for gynecologic anti-cancer compounds from libraries of approved drugs and bioactive compounds; note: nearly all actives have a fitted effect of over 55% in size
# Conditions: gynecologic cancer cell panel viability, ATPlite luminescence, 48 h; series mostly up to 57.6 µM; activity change, negative = viability loss: at the top concentration
# In short: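 Seeding 1,000 cells per well preceded overnight (16 h) attachment, after which 48 h drug treatment across 57.5 uM–0.977 nM (11 points) was applied. Remaining cellular ATP, detected by ATPlite luminescence, defined IC50.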
# % is set by controls: 0 for no effect and ±100 for the full control effect; potency is the fitted concentration of half-maximal effect.
SMILES,Potency,"activity change, negative = viability loss [%]"
Cc1cc(C(=O)N2CCN(c3cccc(Cl)c3)CC2)n(-c2ccccc2)n1,2.43 µM (active),–
CNCc1ccc(-c2[nH]c3cc(F)cc4c3c2CCNC4=O)cc1,–,-16.9
O=C(O)c1ccc(Nc2ncc3c(n2)-c2ccc(Cl)cc2C(c2c(F)cccc2F)=NC3)cc1,–,5.57
COc1cc(Nc2ncc3c(n2)-c2ccc(Cl)cc2C(c2c(F)cccc2OC)=NC3)ccc1C(=O)O,–,22.5
Cn1cc(-c2ccc3ncc(Cc4ccc5ncccc5c4)n3n2)cn1,–,0.637
C[C@@H](Oc1cc(-c2cnn(C3CCNCC3)c2)cnc1N)c1c(Cl)ccc(F)c1Cl,15.3 µM (active),–
Nc1nccc(Oc2ccc(NC(=O)c3c[nH]cc(-c4ccc(F)cc4)c3=O)cc2F)c1Cl,34.3 µM (active),–
COCCOc1nc(-c2ccc(Cl)c(Cl)c2)n(-c2ccc(NC(=O)CCl)cc2)n1,5.44 µM (active),–
Cn1cc(-c2[nH]c3cc(NC(=O)[C@H](N)C4CCCCC4)cc4c3c2C=NNC4=O)cn1,6.85 µM (active),–
Nc1ccccc1NC(=O)c1ccc(CNc2nccc(-c3cccnc3)n2)cc1,2.43 µM (active),–
CC[C@@]1(O)C(=O)OCc2c1cc1n(c2=O)Cc2c-1nc1ccccc1c2/C=N/OC(C)(C)C,0.0153 µM (active),–
Cn1cnc([N+](=O)[O-])c1Sc1ncnc2nc[nH]c12,15.3 µM (active),–
Cc1cc(C(C)Nc2ccccc2C(=O)O)c2nc(N3CCOCC3)cc(=O)n2c1 (stereo not drawn),–,-20.9
O=c1c2ccccc2nc2n1CCc1c-2[nH]c2ccccc12,–,-0.16
CCCC(Nc1nc(-c2ccc(NC(=O)NCC)c(OC)c2)ncc1C)c1cccnc1 (stereo not drawn),0.193 µM (active),–
COc1cc(Nc2c(C#N)cnc3cc(OCCCN4CCN(C)CC4)c(OC)cc23)c(Cl)cc1Cl,21.7 µM (active),–
Cc1ccccc1C(OCCN(C)C)c1ccccc1 (stereo not drawn),–,6.47
Cc1cc(Nc2nc(N[C@@H](C)c3ncc(F)cn3)ncc2Cl)n[nH]1,–,-7.91
CC1(C)[C@@H](O)CC[C@]2(C)[C@H]3C(=O)C=C4[C@@H]5C[C@@](C)(C(=O)O)CC[C@]5(C)CC[C@@]4(C)[C@]3(C)CC[C@@H]12,–,12.5
Nc1ccccc1NC(=O)c1ccc(CNC(=O)OCc2cccnc2)cc1,7.69 µM (active),–
Cc1cnc(Nc2ccc(CN3CCOCC3)cc2)nc1Nc1cccc(S(=O)(=O)NC(C)(C)C)c1,4.32 µM (active),–
CC(C)[C@@H](CS(=O)(=O)C(C)C)N1C(=O)[C@@](C)(CC(=O)O)C[C@H](c2cccc(Cl)c2)[C@H]1c1ccc(Cl)cc1,–,20.7
CCN1CCN(Cc2ccc(-c3cc4c(NC(C)c5ccccc5)ncnc4[nH]3)cc2)CC1 (stereo not drawn),27.3 µM (active),–
